# G9a block: G9a (human) methyltransferase inhibition; Q96KQ7; G9a H3K9 monomethylation, AlphaScreen, 2 h; Potency, µM (highest dose often 102 µM), without a hit: top-dose activity, negative = inhibition, actives largely listed as inhibitors; actives 8.8% (n = 350,000); further: on the % scale 0 is the no-effect control and ±100 the full control effect; nearly all actives have a fitted effect of over 75% in size
# Target sequence (Q96KQ7 913-1193 limits assumed): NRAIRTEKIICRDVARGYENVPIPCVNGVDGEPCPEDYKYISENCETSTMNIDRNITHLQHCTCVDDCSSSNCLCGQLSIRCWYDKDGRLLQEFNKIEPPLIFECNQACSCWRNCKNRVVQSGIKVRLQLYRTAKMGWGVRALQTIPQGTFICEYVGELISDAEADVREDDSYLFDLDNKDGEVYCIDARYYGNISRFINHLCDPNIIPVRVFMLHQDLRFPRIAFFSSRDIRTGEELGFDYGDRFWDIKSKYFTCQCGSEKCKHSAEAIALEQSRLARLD
#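 Signal arises when biotinylated H3K9 peptide, once monomethylated, bridges streptavidin donor and antibody-captured acceptor beads. Enzyme at 20 nM was preincubated 15 min with test compounds; peptide 500 nM and SAM 20 uM then reacted for 2 h.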
# JMJD2A Tudor: inhibitors of human JMJD2A Tudor domain; actives 4.4% (n = 390,000); Potency, µM (highest dose often 114 µM), without a hit: at the highest dose activity change, negative = inhibition, hits mostly inhibitors; AlphaScreen JMJD2A-Tudor / H3K4me3 peptide binding; AID 504339; further: on the % scale 0 is the no-effect control and ±100 the full control effect; nearly all actives have a fitted effect of over 50% in size
# HP1b binding inh: inhibitors of HP1-beta chromodomain binding to methylated histone tails | actives 0.56% (n = 390,000) | Potency, µM (top dose mostly 114 µM), without a hit: at the top dose activity change, negative = inhibition, actives largely listed as inhibitors | P83916 | AlphaScreen HP1-beta / biotin-H3K9me3 peptide binding | AID 540317; further: nearly all actives have a fitted effect of over 70% in size
# Target sequence (P83916 whole entry, looked up): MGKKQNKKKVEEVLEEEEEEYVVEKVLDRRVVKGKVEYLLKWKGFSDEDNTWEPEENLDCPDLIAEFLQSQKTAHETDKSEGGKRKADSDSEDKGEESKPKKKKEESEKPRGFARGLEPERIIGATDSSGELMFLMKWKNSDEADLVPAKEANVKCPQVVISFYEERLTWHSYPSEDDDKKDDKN
#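 HP1-beta protein (50 nM final) preincubated 30 min at room temperature with biotinylated H3(1-18)K9me3 peptide (50 nM) in PBS pH 7.4, 0.01% Tween-20, then compound added for 30 min. AlphaScreen streptavidin donor/nickel chelate acceptor beads (10 ug/mL final), 30 min dark, luminescence read.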
# BAZ2B block: blocks human BAZ2B | Q9UIF8 | AlphaScreen BAZ2B-H3K14Ac peptide displacement | Potency, µM (series often up to 114 µM), for inactives: top-dose activity change, negative = inhibition, actives largely listed as inhibitors | actives 4.4% (n = 360,000) | AID 504333; further: on the % scale 0 is the no-effect control and ±100 the full control effect; nearly all actives have a fitted effect of over 60% in size
#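 AlphaScreen luminescence quantifies BAZ2B engagement of H3K14Ac peptide; the protein and biotinylated peptide are both at 50 nM final, buffer PBS pH 7.4 with 0.01% Tween-20, all steps at room temperature.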
# L3MBTL1 inh: inhibitors of human L3MBTL1; Q9Y468; AlphaScreen L3MBTL1–H3K9me1 peptide binding; Potency, µM (titrated, usually from 57.1 µM), without a hit: at the top dose activity, negative = inhibition, actives largely listed as inhibitors; actives 0.66% (n = 230,000); AID 485360; further: on the % scale 0 is the no-effect control and ±100 the full control effect; nearly all actives have a fitted effect of over 60% in size
#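 Read-out is AlphaScreen signal from streptavidin donor and nickel chelate acceptor beads (10 ug/mL final each) bridging L3MBTL1 (50 nM) and biotinylated K9-monomethylated H3(1-15) peptide (75 nM), after 30 min compound exposure at room temperature.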
# Sfp inh: blocks B. subtilis Sfp PPTase activity; Biochemical Sfp PPTase activity, qHTS; Q9F4F7; Potency, µM, for the others: largest response in the series, negative = inhibition, actives largely listed as inhibitors; actives 3.5% (n = 310,000);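 further: the enzyme is Sfp with the accession as filed and its product quenches rhodamine fluorescence; 0% = enzyme reaction without inhibitor and -100% = no enzyme wells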
#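 Buffer: 50 mM Hepes-Na pH 7.6, 10 mM MgCl2, 0.01% Nonidet P-40, 0.01% BSA. Enzyme 15 nM, pre-exposed to compound 15 min; substrates then added and fluorescence change tracked over 30 min.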
# * marks the source's active call; other numbers are inactive results; ? = inconclusive; . = no result given; ! = not active in a repeat; [ ] = remark or other dose. An excerpt weighted towards active compounds, which were near 12% of everything screened. The call rests on the fitted dose curve; in most records, active means well fitted curve in the direction sought with a large enough effect; inconclusive means small, poorly fitted or top-dose-only effect, or another doubt; inactive means no such curve, though single readings can be large; an effect the other way counts as inactive or inconclusive. Potency means the concentration at half of the fitted maximal effect.
SMILES,G9a block,JMJD2A Tudor,HP1b binding inh,BAZ2B block,L3MBTL1 inh,Sfp inh
O=S(=O)(c1ccccc1)c1nc(-c2ccco2)oc1NCCN1CCOCC1,?,1%,36%,-31%,.,?
Cc1ccc(CNC(=O)c2nc(SCc3ccc(F)cc3)ncc2Cl)cc1,9%[59 µM],-14%,3%,1%,.,.
Cc1ccc(NC(=O)CC(NCC2CCCO2)C(=O)O)cc1C (stereo not given),2.2µM*,-13%,12%,-30%,.,-18%
CC[C@H](C)[C@H](NC(=O)[C@H](Cc1ccc(O)cc1)NC(=O)[C@@H](NC(=O)[C@H](CCCNC(=N)N)NC(=O)[C@@H](N)CC(=O)O)C(C)C)C(=O)N[C@@H](Cc1cnc[nH]1)C(=O)N1CCC[C@H]1C(=O)N[C@@H](Cc1ccccc1)C(=O)N[C@@H](Cc1cnc[nH]1)C(=O)N[C@@H](CC(C)C)C(=O)N[C@@H](CC(C)C)C(=O)N[C@H](C(=O)N[C@@H](Cc1ccc(O)cc1)C(=O)N[C@@H](CO)C(=O)O)C(C)C,.,.,.,.,.,-10%
O=C(COc1ccc(F)cc1)Nc1nnc(S(=O)(=O)N2CCc3ccccc32)s1,-53%[59 µM],-26%,7%,?,.,.
O=C(/C=C/c1ccc([N+](=O)[O-])cc1)NCc1ccccn1,-11%,-7%,30%,-7%,10%,9%
O=C(Nc1ccc(Cl)cc1)c1cccc(N2C(=O)C3C4CCC(C4)C3C2=O)c1 (stereo not given),-6%[59 µM],-21%,4%,-38%,?,6%
CCOc1nc(SC(C(C)=O)C(=O)Nc2ccccc2)nc(N(C)C)n1 (stereo not given),13µM*,79µM*,39%,-25%,4%,-10%
O=C(CCS(=O)(=O)c1cc(Br)cc2c1N(C(=O)C1CC1)CC2)N1CCN(c2cccc(Cl)c2)CC1,?,-20%,3%,-2%,.,.
COc1ccc(NC(=O)CCS(=O)(=O)c2ccc(Br)s2)cc1,18µM*,-30%,-32%,?,.,13%
CCN(CC)c1nn2c(=O)c(C(=O)NCc3cccc(OC)c3OC)cnc2s1,14%[59 µM],-14%,6%,-10%,.,.
Cc1ccccc1NC(=O)CSc1nc2c(oc3ccccc32)c(=O)n1-c1ccccc1F,-10%[59 µM],-8%,26%,-6%,.,.
COc1ccc(NC2CCCN(C(=O)CCc3cccc(Cl)c3)C2)cc1 (stereo not given),?,?,?,35µM*,.,-7%
O=C(COc1ccc(F)cc1)N/N=C/c1cccc2cccnc12,.,89µM*,36%,.,.,.
CC(=O)N[C@H]1CSSC[C@@H](C(=O)N2CCC[C@H]2C(=O)N2CCC[C@H]2C(=O)N[C@@H](CCCCN)C(=O)N[C@@H](CC(=O)O)C(N)=O)NC(=O)CNC(=O)[C@H](Cc2c[nH]c3ccccc23)NC(=O)[C@H](CCCNC(=N)N)NC(=O)[C@@H](Cc2ccc3ccccc3c2)NC(=O)[C@H](Cc2cnc[nH]2)NC(=O)[C@H](CCC(=O)O)NC1=O,.,.,.,.,.,7%
Cc1ccc(NC(=O)CSc2ccc(-c3ccco3)nn2)c(C)c1,-3%,-14%,17%,2%,.,56µM*
COC(=O)CNc1ccc2c(c1)OCO2,8.9µM*,?,-21%,-32%,-1%,-19%
CCc1ccc(NC(=O)CC2C(=O)N(c3ccc(C)cc3)C(=O)N2C2CCCC2)cc1 (stereo not given),11%[59 µM],-1%,17%,-5%,.,.
COc1cc(C2C(C(=O)N3CCOCC3)=C(C)NC3=C2C(=O)CCC3)ccc1OC(C)=O (stereo not given),1.6µM*,2%,15%,-2%,11%[11.4 µM],?
O=[N+]([O-])c1cc(-c2nc(-c3ccccc3)no2)ccc1NC1CCCC1,-11%[59 µM],-20%,23%,?,.,.
CCN(CC)CCCCn1c(-c2ccccc2)nc2c(Nc3ccccc3)nc(C)nc21,.,.,.,.,.,8%
COc1ccc(N2CCN(C(=O)c3ccccc3N(C)S(=O)(=O)c3ccccc3)CC2)cc1,45µM*,-35%,-13%,?,.,3%
COc1cccc(C(=O)NNC(=O)c2cccnc2)c1,6%[12.7 µM],-16%,23%,5%,.,27%
O=C(O)/C(=C\c1cccc(F)c1)c1ccc(S(=O)(=O)N2CCCCC2)s1,56µM*,?,1%,?,-27%,-28%
COc1ccc(NC(=O)N2CCc3ccccc3C2)cc1,5%,-14%,30%,-10%,.,9%
SMILES,G9a block,JMJD2A Tudor,HP1b binding inh,BAZ2B block,L3MBTL1 inh,Sfp inh
CCOC(=O)c1c(NC(=O)c2nc(S(C)(=O)=O)ncc2Cl)sc(C(C)=O)c1C,6%[59 µM],-4%,-23%,1%,.,.
CCOC(=O)N1CCC(NCCNC(=O)c2ccccc2)CC1,9%[0.501 µM],2.2µM*!,66%,45µM*!,-2%,-15%
O=C(O)c1ccc(OCCOc2ccccc2)cc1,-1%,-4%,33%,-11%,12%,-8%
Cc1c(C(=O)NC2CCS(=O)(=O)C2)oc2ccccc12 (stereo not given),45µM*,-2%,51%,23%,.,15%
Cc1ccsc1/C=N/N1CCN(Cc2ccccc2)CC1,32µM*,56µM*,?,?,-26%,-8%
O=C(Cn1c2[n+](c3ccc(C(F)(F)F)cc31)CCCCC2)c1cccc([N+](=O)[O-])c1,?,-16%,31%,-13%,-7%,6%
C=CCN=Cc1c(C)[nH]n(-c2ccccc2)c1=O,0%,-1%,-3%,-1%,.,22%
CCOc1cccc(C(=O)N(Cc2ccc(F)cc2)Cc2ccco2)c1,6%[59 µM],-4%,35%,19%,.,.
CC(C)(C)OC(=O)N1CCCC1C(=O)O (stereo not given),0%[59 µM],-10%,55%,-5%,10%,10%
COc1cc(CNc2ccc(N3CCOCC3)cc2)cc(Br)c1OC,18µM*,40µM*,?,40µM*,-15%[11.4 µM],?
CCCCOC(=O)c1ccc(NC(=O)c2cc(-c3cccs3)on2)cc1,-23%[59 µM],-2%,31%,-3%,.,.
Cc1ccc(NC(=O)CCc2c(C)nc3c(-c4ccccc4)c(C)nn3c2C)c(C)c1,-3%[59 µM],1%,41%,-5%,.,.
Cc1c(CC(=O)NCCc2ccccc2)c(=O)oc2c(C)c3occ(C(C)(C)C)c3cc12,4%[59 µM],-14%,43%,0%,.,.
COc1ccc(-c2cc(=S)ss2)cc1,?,.,.,.,.,2%
O=C(Nc1nc(NC(=O)c2ccco2)n(-c2ccccc2)n1)c1ccccc1,35%[12.7 µM],-9%,45%,45µM*,-11%,-18%
CC(Sc1nnc(N)s1)C(=O)c1c(N)n(C)c(=O)n(C)c1=O (stereo not given),50µM*,-10%,8%,7%,0%,.
Cc1ccc(-c2cn3c(n2)sc2cc(C(=O)NC4CCCCC4)ccc23)cc1,10%[59 µM],-7%,37%,1%,.,.
COc1ccc(NC(=O)CC2SC(=NCC3CCCO3)NC2=O)cc1 (stereo not given),-8%[59 µM],-19%,11%,-5%,-3%,7%
CCCOc1ccc(C(=O)NNC(=S)NC(=O)c2ccccc2)cc1,?,?,1%,-25%,.,12%
COCCCN1C(=O)C(O)=C(C(=O)c2ccco2)C1c1ccccc1 (stereo not given),10%[12.7 µM],50µM*,11%,?,-2%,9%
CCOc1ccc(NC(=O)c2ccc3nc(Cc4ccccc4)oc3c2)cc1,-1%[59 µM],-12%,19%[57 µM],-3%,.,.
CCOc1ccc(CNc2cccc(SC)c2)cc1,28µM*,3.2µM*,45µM*,40µM*,-25%,10%
Cc1cccc(N(C)S(=O)(=O)c2nnc(NC(=O)C3CCCCC3)s2)c1,318%[59 µM],313%,356%,386%,2%,.
CNC(=O)c1sc(-c2cccs2)nc1C,45µM*,0%,28%,.,5%,12%
O=C(CCS(=O)(=O)c1ccccc1)N(CCCN1CCOCC1)c1nc2ccc(F)cc2s1,22µM*,-18%,37%,3%,3%,.
CCOC(=O)NC(=O)/C(C#N)=N\Nc1cccc(Cl)c1,?,-29%,-16%,?,.,12%
